Several values for one entry are separate records, joined by “and”; a condition that tells them apart may be missing. Equal entries are not always repeated. More than one record can exist for a structure, and the calls need not agree. Activity calls are given as the source filed them. How the source made its calls: active means hit-call score of the fitted dose curve at least 0.9, where 1 is the maximum; inactive means score below 0.9.

Read-out in assay [1]: Transforming growth factor beta 1 (TGFb1), TGFB1 (gene 7040)
Description: BSK_KF3CT_TGFb1: BioMAP Diversity Plus: KF3CT Assay for Transforming growth factor beta 1 (TGFb1) Biomarker Activity (AID 2283072). As to conditions: primary human keratinocytes with fibroblasts; actives raise or lower the signal. An outline of the steps:
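ELISA quantifies TGF-b1 at 24 h post-dose in a primary human skin co-culture of keratinocytes and fibroblasts, with gain or loss judged against DMSO. Parallel SRB total-protein staining flags overt cytotoxicity.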

Read-out in assay [2]: C-C motif chemokine 2 (Homo sapiens) (UniProt P13500)
The experiment in a line: BSK_KF3CT_MCP1: BioMAP Diversity Plus: KF3CT Assay for Monocyte Chemoattractant Protein 1 (MCP1/CCL2) Biomarker Activity (AID 2283073). The note with it: primary human keratinocytes with fibroblasts; actives raise or lower the signal. A digest of the protocol:
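Keratinocytes and foreskin fibroblasts were co-cultured, dosed with chemical, and sampled 24 h later. MCP-1 was quantified by ELISA, and the endpoint was analyzed with bidirectional fitting using DMSO as negative control.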

Read-out in assay [3]: Matrix Metallopeptidase 9 (MMP9), MMP9 (gene 4318)
Description: BSK_KF3CT_MMP9: BioMAP Diversity Plus: KF3CT Assay for Matrix Metallopeptidase 9 (MMP9) Biomarker Activity (AID 2283074).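 On AC50: MMP9 protein level quantified by ELISA in the co-culture.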 The note with it: primary human keratinocytes with fibroblasts; actives raise or lower the signal. An outline of the steps: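 MMP-9 quantified by ELISA after 24 h chemical treatment of primary human skin keratinocyte/fibroblast co-cultures; gain or loss fitted against DMSO, with parallel SRB staining (0.1% SRB, 560 nm) for overt cytotoxicity.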

Read-out in assay [4]: urokinase plasminogen activator (uPA), PLAU (gene 5328)
Description: BSK_KF3CT_uPA: BioMAP Diversity Plus: KF3CT Assay for urokinase plasminogen activator (uPA) Biomarker Activity (AID 2283075). As to conditions: primary human keratinocytes with fibroblasts; actives raise or lower the signal. An outline of the steps: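 ELISA read-out of uPA 24 h after dosing human skin keratinocytes co-cultured with foreskin fibroblasts. Signal change fitted both ways relative to DMSO; sulforhodamine B on parallel cultures marks overt cytotoxicity.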

Read-out in assay [5]: CD40, CD40 (gene 958)
Description: BSK_LPS_CD40: BioMAP Diversity Plus: LPS Assay for CD40 Biomarker Activity (AID 2283076). The note with it: primary human HUVEC with PBMC; actives raise or lower the signal. An outline of the steps: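 CD40 signal, measured by ELISA, is fitted in both directions relative to DMSO vehicle. The system is an LPS-driven human vascular primary co-culture of endothelial cells and PBMC, sampled 24 h after compound addition.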

Read-out in assay [6]: Interleukin-8 (IL8), CXCL8 (gene 3576)
The experiment in a line: BSK_LPS_IL8: BioMAP Diversity Plus: LPS Assay for Interleukin-8 (IL8) Biomarker Activity (AID 2283078). As to conditions: primary human HUVEC with PBMC; actives raise or lower the signal. An outline of the steps:
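Endothelial cells and PBMC from human donors are co-cultured, treated with chemicals and LPS, then assayed for IL-8 by ELISA after 24 h. Parallel SRB staining (0.1% SRB after 10% TCA fixation, 560 nm) flags cytotoxicity.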

A short description of assay [7]: BSK_LPS_SRB: Viability Assessment in the BioMAP Diversity Plus: LPS Assay (AID 2283079).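 Further: total protein by sulforhodamine B absorbance as a cytotoxicity measure; measured one day after compound addition; fitted in both directions against DMSO so loss or gain of signal counts.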 As to conditions: primary human HUVEC with PBMC. An outline of the steps: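 Overt cytotoxicity was gauged by sulforhodamine B total-protein staining in a primary human vascular endothelial and mononuclear cell co-culture 24 h post-dosing. Activity was fitted in both directions relative to DMSO.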

Read-out in assay [8]: Interleukin-1 alpha (IL1a), IL1A (gene 3552)
The experiment in a line: BSK_LPS_IL1a: BioMAP Diversity Plus: LPS Assay for Interleukin-1 alpha (IL1a) Biomarker Activity (AID 2283080). As to conditions: primary human HUVEC with PBMC; actives raise or lower the signal. An outline of the steps:
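Measured: IL-1 alpha via ELISA at 24 h in LPS-activated human umbilical vein endothelium–PBMC co-culture. Baseline: DMSO, bidirectional fitting.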

Read-out in assay [9]: Monocyte Chemoattractant Protein-1 (MCP1), CCL2 (gene 6347)
Description: BSK_LPS_MCP1: BioMAP Diversity Plus: LPS Assay for Monocyte Chemoattractant Protein-1 (MCP1) Biomarker Activity (AID 2283081).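 On AC50: secreted MCP-1 protein quantified by ELISA in culture supernatant.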 As to conditions: primary human HUVEC with PBMC; actives raise or lower the signal. A digest of the protocol: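 LPS-stimulated HUVEC/PBMC co-culture; chemical, 24 h; MCP-1 by ELISA; bidirectional fit vs DMSO; cytotoxicity via SRB (0.1% stain, 10% TCA fix, 560 nm) in parallel wells.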

Assay [10] is described as follows: BSK_LPS_PGE2: BioMAP Diversity Plus: LPS Assay for Prostaglandin E2 (PGE2) Biomarker Activity (AID 2283082).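 On AC50: secreted prostaglandin E2 measured by ELISA in LPS-stimulated co-culture.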 As to conditions: primary human HUVEC with PBMC; actives raise or lower the signal. A digest of the protocol:
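PGE2 release measured by ELISA in an LPS-activated co-culture of human umbilical vein endothelial cells and peripheral blood mononuclear cells, read at 24 h post-dosing. DMSO served as baseline for bidirectional curve fitting.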

Read-out in assay [11]: Tissue Factor, F3 (gene 2152)
The experiment in a line: BSK_LPS_TissueFactor: BioMAP Diversity Plus: LPS Assay for Tissue Factor Biomarker Activity (AID 2283084). As to conditions: primary human HUVEC with PBMC; actives raise or lower the signal. A digest of the protocol:
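In this co-culture system of umbilical vein endothelium with PBMC, stimulated with LPS, cell-surface CD142 is detected by ELISA at 24 h. Endpoint values derive from bidirectional fitting, DMSO serving as baseline.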

Read-out in assay [12]: Tumor necrosis factor (Homo sapiens) (UniProt P01375)
Description: BSK_LPS_TNFa: BioMAP Diversity Plus: LPS Assay for Tumour Necrosis Factor alpha (TNFa) Biomarker Activity (AID 2283085).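 On AC50: TNFa protein level quantified by ELISA in the co-culture.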 The note with it: primary human HUVEC with PBMC; actives raise or lower the signal. A digest of the protocol:
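TNFa was quantified by ELISA in LPS-activated co-cultures of human endothelial cells and PBMC, 24 h post-dosing. Both increases and decreases versus DMSO were fitted.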

Read-out in another assay: CD38, CD38 (gene 952)
The experiment in a line: BSK_SAg_CD38: BioMAP Diversity Plus: SAg Assay for CD38 Biomarker Activity (AID 2283087). As to conditions: primary human HUVEC with PBMC; actives raise or lower the signal. An outline of the steps:
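CD38 quantified by ELISA (fluorescence) in a superantigen-activated endothelial cell–PBMC co-culture at 24 h post-dose. Activity fitted in both directions relative to DMSO; parallel SRB and Alamar Blue cytotoxicity read-outs.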

Read-out in assay [13]: CD40, CD40 (gene 958)
Description: BSK_SAg_CD40: BioMAP Diversity Plus: SAg Assay for CD40 Biomarker Activity (AID 2283088). The note with it: primary human HUVEC with PBMC; actives raise or lower the signal. A digest of the protocol: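 Fluorescence ELISA read-out of CD40 from umbilical vein endothelium plus peripheral blood mononuclear cells, sampled 24 h after dosing. Values come from bidirectional curve fitting with DMSO as baseline.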

Read-out in another assay: CD69, CD69 (gene 969)
The experiment in a line: BSK_SAg_CD69: BioMAP Diversity Plus: SAg Assay for CD69 Biomarker Activity (AID 2283089).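 On AC50: cell surface CD69 protein quantified by ELISA with fluorescence detection.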 As to conditions: primary human HUVEC with PBMC; actives raise or lower the signal. An outline of the steps: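 Values derive from bidirectional fitting relative to DMSO vehicle. Cells: umbilical vein endothelium plus peripheral blood mononuclear cells, treated 24 h before fluorescent ELISA for CD69.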

Read-out in assay [14]: Monocyte Chemoattractant Protein-1 (MCP1), CCL2 (gene 6347)
The experiment in a line: BSK_SAg_MCP1: BioMAP Diversity Plus: SAg Assay for Monocyte Chemoattractant Protein-1 (MCP1) Biomarker Activity (AID 2283090). As to conditions: primary human HUVEC with PBMC; actives raise or lower the signal. An outline of the steps:
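Values derive from bidirectional fitting of ELISA-measured MCP1 against DMSO controls. Readings were taken 24 h after dosing human vascular endothelial cells co-cultured with peripheral blood mononuclear cells under superantigen stimulation.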

Read-out in assay [15]: E-selectin (Homo sapiens) (UniProt P16581)
The experiment in a line: BSK_SAg_Eselectin: BioMAP Diversity Plus: SAg Assay for Eselectin Biomarker Activity (AID 2283091). As to conditions: primary human HUVEC with PBMC; actives raise or lower the signal. An outline of the steps: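 Primary human endothelial cells and peripheral blood mononuclear cells were co-cultured and exposed to chemical for 24 hours. E-selectin levels were then quantified by ELISA, with bidirectional curve fitting normalised to DMSO controls.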

Read-out in assay [16]: Macrophage colony-stimulating factor (MCSF), CSF1 (gene 1435)
The experiment in a line: BSK_LPS_MCSF: BioMAP Diversity Plus: LPS Assay for Macrophage colony-stimulating factor (MCSF) Biomarker Activity (AID 2283083). As to conditions: primary human HUVEC with PBMC; actives raise or lower the signal. An outline of the steps:
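Compound is added to a human vascular primary co-culture of umbilical vein endothelium and blood mononuclear cells. After 24 h, M-CSF is quantified by ELISA. Signal changes are fitted in both directions against DMSO.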

Read-out in assay [17]: Vascular cell adhesion molecule 1 (VCAM1), VCAM1 (gene 7412)
Description: BSK_LPS_VCAM1: BioMAP Diversity Plus: LPS Assay for Vascular cell adhesion molecule 1 (VCAM1) Biomarker Activity (AID 2283086). The note with it: primary human HUVEC with PBMC; actives raise or lower the signal. A digest of the protocol:
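VCAM-1 quantified by ELISA in an LPS-activated co-culture of human endothelial cells and peripheral blood mononuclear cells, read 24 h post-treatment. Fitted in both directions versus DMSO; parallel SRB staining flags overt cytotoxicity.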

Chain of E-selectin (Homo sapiens) (P16581 whole entry, looked up): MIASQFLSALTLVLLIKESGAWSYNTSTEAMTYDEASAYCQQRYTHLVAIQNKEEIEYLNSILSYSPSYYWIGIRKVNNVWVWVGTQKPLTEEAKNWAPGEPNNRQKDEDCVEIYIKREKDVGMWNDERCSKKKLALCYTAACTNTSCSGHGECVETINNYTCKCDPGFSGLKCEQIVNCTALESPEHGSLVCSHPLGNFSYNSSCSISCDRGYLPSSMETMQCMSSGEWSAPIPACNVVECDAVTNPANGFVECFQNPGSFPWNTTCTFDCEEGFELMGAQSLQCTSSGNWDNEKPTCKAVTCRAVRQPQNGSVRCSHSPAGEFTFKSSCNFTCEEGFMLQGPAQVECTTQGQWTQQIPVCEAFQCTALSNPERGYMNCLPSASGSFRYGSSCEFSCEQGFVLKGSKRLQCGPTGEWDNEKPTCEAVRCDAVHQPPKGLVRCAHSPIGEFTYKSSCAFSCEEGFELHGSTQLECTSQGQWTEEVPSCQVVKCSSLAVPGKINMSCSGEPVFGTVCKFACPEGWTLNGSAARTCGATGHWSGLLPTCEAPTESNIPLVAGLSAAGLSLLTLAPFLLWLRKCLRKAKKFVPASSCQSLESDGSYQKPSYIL
Chain of Tumor necrosis factor (Homo sapiens) (P01375 whole entry, looked up): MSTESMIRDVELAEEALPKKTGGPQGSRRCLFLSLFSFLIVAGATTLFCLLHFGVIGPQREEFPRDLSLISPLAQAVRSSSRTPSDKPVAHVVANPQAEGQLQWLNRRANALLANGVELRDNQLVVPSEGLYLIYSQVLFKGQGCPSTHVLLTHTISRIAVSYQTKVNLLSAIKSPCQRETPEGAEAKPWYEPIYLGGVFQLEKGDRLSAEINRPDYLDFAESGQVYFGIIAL

Consider `COCC(C)OCC(C)O` (stereo not given), for which the outcome is “inactive” in assay [1]; “inactive” in assay [2]; “inactive” in assay [3]; “inactive” in assay [4]; “inactive” with CD40, CD40 (gene 958) [5]; “inactive” in assay [6]. In addition, the outcome in assay [7], in [8], in assay [9], in assay [10], in assay [11] and in assay [12] was inactive. Also, the outcome with CD38, CD38 (gene 952) is “inactive”; in the assay with CD40, CD40 (gene 958) [13] it was “inactive”; with CD69, CD69 (gene 969) it was “inactive”; in [14], “inactive”; in assay [15], “inactive”.
As to `CCc1nn(C2CCCCC2)c2cc(C3(C#N)CCC(C(=O)O)CC3)ccc12` (stereo not given), the outcome in [1], in assay [10] and in [11] was inactive. For the same compound, the AC50 (in general, the midpoint of the concentration-response curve, whichever way the signal moves) in [2] was 20 µM (active); in assay [3], 8.4 µM (active); in assay [4], 11.3 µM (active); with CD40, CD40 (gene 958) [5], 2.51 µM (active); in [6] it was 20 µM (active); in assay [7], 4.2 µM (active). The AC50 was 1.15 µM (active) in assay [8]; 10.1 µM (active) in [9]; 358 nM (active) in [12]; 20 µM (active) with CD38, CD38 (gene 952); 10.6 µM (active) in the assay with CD40, CD40 (gene 958) [13]; 5.47 µM (active) with CD69, CD69 (gene 969). The concentration at half-maximal activity (AC50) in assay [14] is 4.61 µM (active); in [15], 1.78 µM (active).
`CN(C)C=O`: the outcome is “inactive” in assay [1]; “inactive” in assay [2]; “inactive” in assay [3]; “inactive” in assay [4]; “inactive” with CD40, CD40 (gene 958) [5]; “inactive” in assay [6]. The outcome in assay [7], in assay [8], in assay [9], in assay [10], in [16] and in [11] was inactive. The outcome in assay [12] is “inactive”; with CD38, CD38 (gene 952) it was “inactive”; with CD40, CD40 (gene 958) [13], “inactive”; in the assay with CD69, CD69 (gene 969), “inactive”; in [14] it was “inactive”; in [15], “inactive”.
Take `CCCCC(CC)COC(=O)CCCCC(=O)OCC(CC)CCCC` (stereo not given): the outcome is “inactive” in assay [1]; “inactive” in assay [2]; “inactive” in [3]; “inactive” in assay [4]; “inactive” with CD40, CD40 (gene 958) [5]; “inactive” in assay [6]. Besides, the outcome in assay [7] is “inactive”; in assay [8] it was “inactive”; in [9] it was “inactive”; in assay [10], “inactive”; in assay [11] it was “inactive”; in the assay with CD38, CD38 (gene 952), “inactive”. The outcome with CD40, CD40 (gene 958) [13] is “inactive”; with CD69, CD69 (gene 969), “inactive”; in assay [14], “inactive”; in assay [15], “inactive”. Moreover, in assay [12], the AC50 was 3970 nM (active).
Consider `CCCCCCCC(=O)O`, for which the outcome in [1] was “inactive”; in assay [2], “inactive”; in assay [3] it was “inactive”; in assay [4], “inactive”; with CD40, CD40 (gene 958) [5], “inactive”; in assay [6] it was “inactive”. The outcome in [7], in [8], in [9], in [10], in assay [11] and in assay [12] was inactive. The outcome in assay [17] is “inactive”; in the assay with CD38, CD38 (gene 952) it was “inactive”; with CD40, CD40 (gene 958) [13], “inactive”; with CD69, CD69 (gene 969), “inactive”; in [14] it was “inactive”; in [15], “inactive”.
As to `FC(F)(I)C(F)(F)C(F)(F)C(F)(F)C(F)(F)C(F)(F)I`, the concentration at half-maximal activity (AC50) in assay [2] was 6.01 µM (active) [middle of 5 runs]; in assay [3], 8.17 µM (active) [middle of 5 runs]; in assay [4], 11.7 µM (active) [middle of 5 runs]; in assay [8], 18 µM (active) [middle of 5 runs]; in assay [9] it was 36.5 µM (active) [middle of 5 runs]; in [10], 7.63 µM (active) and 7.34 µM (active) and 7.24 µM (active). Also, the AC50 in assay [12] is 20.2 µM (active) [middle of 5 runs]. The outcome in assay [10] was inactive.

These data come from PubChem BioAssay (EPA / NIEHS).
